Experimental data taken from PubChem BioAssay (EPA / NIEHS).
Values joined by “and” are separate entries in the source; they are usually repeats but may differ in a detail not shown here. Equal values may be shown once. Inconclusive results are not listed. More than one record can exist for a structure, and the calls need not agree. Active and inactive are the calls of the source. The calls were made as follows, unless noted: active = hit-call score of the fitted dose curve at least 0.9, where 1 is the maximum; inactive = score below 0.9.

Experiments:
[1] = read-out: Collagen I, COL1A1 (gene 1277); assay: BSK_MyoF_CollagenI: BioMAP Diversity Plus: MyoF Assay for Collagen I Biomarker Activity (AID 2284238); conditions: primary human lung fibroblasts
In short: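 Human lung fibroblasts were exposed to test chemical for 24 h, then Collagen I was quantified by ELISA. Activity was fitted in the increasing direction against DMSO as the negative control and baseline.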

[2] = read-out: Collagen III, COL3A1 (gene 1281); assay: BSK_MyoF_CollagenIII: BioMAP Diversity Plus: MyoF Assay for Collagen III Biomarker Activity (AID 2284239); conditions: primary human lung fibroblasts
In short: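 Human lung fibroblasts were dosed with chemicals and, 24 hours later, collagen III was measured by ELISA. Activity was fitted in the positive direction against the DMSO negative-control baseline.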

[3] = read-out: Actin alpha 1 (ACTA1), ACTA1 (gene 58); assay: BSK_MyoF_ACTA1: BioMAP Diversity Plus: MyoF Assay for Actin alpha 1 (ACTA1) Biomarker Activity (AID 2284244); conditions: primary human lung fibroblasts
In short: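 Measured by ELISA: alpha-smooth muscle actin in human primary lung fibroblasts 24 h after dosing, with DMSO as baseline and upward signal change as the fitted direction.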

[4] = read-out: Interleukin 2 (IL2), IL2 (gene 3558); assay: BSK_BT_xIL2: BioMAP Diversity Plus: BT Assay for Interleukin 2 (IL2) Biomarker Activity (AID 2284245); conditions: primary human B cells with PBMC
In short: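 Secreted interleukin-2 from human B cell/PBMC co-cultures, measured 24 h post-dosing by Luminex multiplex immunoassay. Upward-direction curve fitting against DMSO baseline.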

[5] = read-out: Collagen IV, COL4A1 (gene 1282); assay: BSK_MyoF_CollagenIV: BioMAP Diversity Plus: MyoF Assay for Collagen IV Biomarker Activity (AID 2284247); conditions: primary human lung fibroblasts
In short: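 Activity is scored as a signal increase over DMSO in an ELISA for Collagen IV, measured on human lung fibroblasts at 24 h after chemical treatment. Cytotoxicity is checked in parallel cultures by sulforhodamine B total-protein staining.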

[6] = read-out: Monokine induced gamma interferon (MIG), CXCL9 (gene 4283); assay: BSK_KF3CT_MIG: BioMAP Diversity Plus: KF3CT Assay for Monokine induced gamma interferon (MIG) Biomarker Activity (AID 2284248); conditions: primary human keratinocytes with fibroblasts
In short: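 Human keratinocyte plus foreskin fibroblast primary co-culture dosed with test chemical for 24 h; MIG level measured by ELISA and fitted in the positive direction against DMSO as baseline.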

[7] = read-out: Vascular cell adhesion molecule 1 (VCAM1), VCAM1 (gene 7412); assay: BSK_BF4T_VCAM1: BioMAP Diversity Plus: BF4T Assay for Vascular cell adhesion molecule 1 (VCAM1) Biomarker Activity (AID 2284249); conditions: primary human bronchial epithelial cells with fibroblasts
In short: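 Human bronchial epithelial cell and dermal fibroblast co-culture exposed 24 h. VCAM-1 measured by ELISA; parallel SRB total-protein staining for cytotoxicity. Fitted in positive direction relative to DMSO.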

[8] = CCTE_Mundy_HCI_hNP1_Casp3_7: CCTE's Caspase-Glo 3/7 Assay in human neuroprogenitor cells for Apoptosis, Mundy Lab (AID 2284240)
In short: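 Apoptosis is scored by activated caspase-3/7 luminescence in WA09-derived neural progenitor cells, measured 26.5 h after chemical dosing. Values represent gain of signal relative to DMSO vehicle.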

[9] = CCTE_Mundy_HCI_hNP1_CellTiter: CCTE's Cell Titer-Glo 2 Assay in human neuroprogenitor cells for Viability, Mundy Lab (AID 2284241; active = hit-call score of the fitted dose curve at least 0.9, where 1 is the maximum)
In short: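 Human neural progenitor cells (hNP1, WA09-derived) were plated on poly-L-ornithine/laminin and grown 40 to 44 hours at 37 °C, 5% CO2 before chemical addition. Twenty-four hours later, ATP was measured by CellTiter-Glo luminescence; loss of signal versus DMSO indicates reduced viability.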

[10] = CCTE_Mundy_HCI_Cortical_Synap_Neur_Matur_NeuronCount: CCTE's Synaptogenesis and Neurite Maturation Assay in rat cortical cells for Neuron Count, Mundy Lab (AID 2284242; active = hit-call score of the fitted dose curve at least 0.9, where 1 is the maximum;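 as to AC50: neuron number from Hoechst nuclei and MAP2 staining by high-content imaging; hits reduce neuron count versus DMSO baseline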)
In short: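 Imaging-based neuron count in rat cortical cultures after chemical exposure from DIV 7 to DIV 12, with AraC added at DIV 5. Activity is fitted relative to DMSO.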

Measured: AC50

CC=CC(=O)C1=C(C)C=CCC1(C)C
inactive: [1] | [2] | [3] | [4] | [5]

CC(=O)OC(C)(C)C1CC=C(C)CC1 (configuration not stated)
inactive: [1] | [2] | [3] | [4] | [5]

CCOC(=O)CCCCCCCCC(=O)OCC
inactive: [1] | [2] | [3] | [4] | [5]

CCCCCCCCCCCCS
active: [1] 20 µM | [2] 27.9 µM | [3] 18.6 µM
inactive: [4] | [5]

OCC(F)(OC(F)(F)C(F)(OC(F)(F)C(F)(F)C(F)(F)F)C(F)(F)F)C(F)(F)F (configuration not stated)
active: [1] 5.55 µM and 3.38 µM | [2] 5.14 µM and 4.82 µM | [3] 3.43 µM and 4.31 µM | [4] 4.97 µM | [5] 3.9 µM | [6] 5.41 µM and 3.33 µM
inactive: [4] | [5] | [7]

CCOC(=O)C=Cc1ccccc1
inactive: [1] | [2] | [3] | [4] | [5]

CC(C)(C)c1cccc(O)c1
inactive: [1] | [2] | [3] | [4] | [5]

O=S1(=O)CC(Cl)(Cl)C(Cl)(Cl)C1
active: [1] 1.52 µM | [2] 1.89 µM | [3] 1.13 µM | [4] 0.703 µM | [5] 1.85 µM

c1ccc2c(c1)-c1ccc3ccc4cccc5cc-2c1c3c45
inactive: [1] | [3]
active: [2] 10 µM | [4] 0.709 µM | [5] 0.0918 µM

CC1(C)[C@H](C=C(Cl)Cl)[C@H]1C(=O)OCc1cccc(Oc2ccccc2)c1
inactive: [1] | [2] | [3] | [4] | [5]

O=C1OC2(c3ccc(O)cc3Oc3cc(O)ccc32)c2ccccc21
inactive: [1] | [2] | [3] | [4] | [5]

CC1=CC(C)C(C=O)C(C)C1 (configuration not stated) (tested in a mixture with another compound)
inactive: [1] | [2] | [3] | [4] | [5]

c1ccc(Sc2ccccc2)cc1
inactive: [4]
active: [1] 30.3 µM | [2] 34.2 µM | [3] 30.8 µM | [5] 32.6 µM

NC(=O)c1c(Cl)cccc1Cl
inactive: [1] | [2] | [3] | [4] | [5]

Nc1ccc(N)c([N+](=O)[O-])c1
inactive: [1] | [2] | [3] | [4] | [5]

C=C1CC/C=C(\C)CC[C@@H]2[C@@H]1CC2(C)C
inactive: [4]
active: [1] 25.7 µM | [2] 30.1 µM | [3] 14.9 µM | [5] 23.8 µM

CC(C)Cc1ccc(C(C)C(=O)O)cc1 (configuration not stated)
inactive: [1] | [2] | [8] | [9] | [10] | [3] | [4] | [5]

CCCCCCCC1CCCC1=O (configuration not stated)
active: [1] 32.6 µM | [2] 32.7 µM
inactive: [3] | [4] | [5]

C=CC(=O)OCC(CO)(COC(=O)C=C)COC(=O)C=C
inactive: [5]
active: [1] 2.35 µM | [2] 1.25 µM | [3] 1.39 µM | [4] 1.27 µM

CC(=O)OCC=C(C)CCC=C(C)CCC=C(C)C
inactive: [1] | [2] | [3] | [5]
active: [4] 36.4 µM

CC(=O)CCC=C(C)CCC=C(C)C
inactive: [2] | [3] | [4] | [5]

CCCCN(CCO)CCO
inactive: [6]

CCC(=O)OCC=Cc1ccccc1
inactive: [1] | [2] | [3] | [4] | [5]

C=C(F)C(=O)OC(C(F)(F)F)C(F)(F)F
inactive: [1] | [2] | [3] | [4] | [5] | [6] | [7]

N#CCCNCCC#N
inactive: [8] | [9]

CCCCCCCCCC(=O)OCC
inactive: [1] | [2] | [4] | [5]
active: [3] 26.9 µM

O=S(=O)(O)C(F)(F)C(F)(F)OC(F)(F)C(F)(F)F
inactive: [1] | [2] | [3] | [4] | [5] | [6] | [7]

COc1ccccc1NC(=O)CC(C)=O
inactive: [1] | [2] | [3] | [4] | [5]

CCn1cc(C(=O)O)c(=O)c2ccc(C)nc21
inactive: [6]

CCCCC(CC)COC(=O)COc1ccc(Cl)cc1C (configuration not stated)
active: [8] 50 µM | [10] 11.9 µM

CC(C)(CO)CO
inactive: [6]

O=C(O)C(F)(F)C(F)(F)C(F)(F)C(F)(F)C(F)(F)C(F)(F)C(F)(F)C(F)F
active: [7] 2.3 µM
inactive: [1] | [2] | [3] | [4] | [5] | [6] | [7]

c1ccc(OCCOc2ccccc2)cc1
inactive: [6]

c1ccc2scnc2c1
inactive: [8]

N[C@@H](CCC(=O)O)C(=O)O
inactive: [8] | [9] | [10]

CC(C)CCCC(C)(C)O
inactive: [6]

O=C(O)C(F)(F)OC(F)(F)C(F)(F)OC(F)(F)C(F)(F)C(F)(F)C(F)(F)F
inactive: [3] | [4] | [6] | [7]
active: [1] 30 µM and 31.8 µM | [2] 42.2 µM and 44.1 µM | [5] 43.5 µM and 38.4 µM

CCCO[Si](OCCC)(OCCC)OCCC
inactive: [6]

CC(=O)c1ccc(C)cc1
inactive: [6]

C=C(C)C(=O)OCCC(F)(F)C(F)(F)C(F)(F)C(F)(F)C(F)(F)C(F)(F)C(F)(F)C(F)(F)F
inactive: [1] | [2] | [3] | [4] | [5] | [6] | [7]

OCCN1CCOCC1
active: [2] 0.016 µM
inactive: [1] | [3] | [4] | [5]
